The text below walks through data of PubChem BioAssay.

The source made the active and inactive calls. Unless noted, the rule behind the calls is not given here.

Assay [1] relates to Wnt5a (protein binding on small-molecule microarray). In words: Wnt5a binders on small-molecule microarray, primary screen, biophysical, 635/667 nm fluorescence (AID 1142).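 Note: fluorescence read at 667 nm with signal to noise per printed feature.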 Particulars: 635 nm fluorescence, higher = more signal.
A short description of assay [2]: cell viability in Huh7 cells, primary screen, cytotoxicity control for HCV replication inhibitor project, CellTiter-Glo luminescence, basal, 48 h (AID 1143).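 Note: Huh7 hepatoma cells carrying a hepatitis C replication reporter with no stimulus; test concentration not given here.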 Conditions: Huh7 HCV replicon, CellTiter-Glo luminescence, 48 h, higher = more signal, called active from +8 up or from −8 down unless noted. In general terms: Cellular ATP, detected with luciferase, serves as a proxy for viable cell number.

The nature of assay [3]: P. aeruginosa biofilm formation inhibitors, primary screen, PAO1 strain, BacTiter-Glo luminescence, LB-PBS (AID 1144). Particulars: 12 h, higher = more signal.
The nature of assay [4]: CREB reporter modulators without forskolin, primary screen, cell-based, PC12, CRE-LacZ reporter, unstimulated (AID 1145). Particulars: no forskolin, luminescence, 4.5 h; higher = more signal, called active from +8 up or from −8 down unless noted.
The nature of assay [5]: CREB reporter modulators under forskolin, primary screen, cell-based, PC12, CRE-LacZ reporter, forskolin-stimulated (AID 1146).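 Note: PC12 cells with 6xCRE LacZ reporter stimulated by forskolin 10 µM; beta-galactosidase reporter signal reflecting CREB driven transcription.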 Particulars: luminescence, 4.5 h; higher = more signal, called active from +8 up or from −8 down unless noted.
Assay [6] concerns the target Streptavidin (Streptomyces avidinii) (UniProt P22629). In words: streptavidin binders on small-molecule microarray, primary screen, artefact control for SMM compound annotation, biophysical, 635/667 nm fluorescence (AID 1147).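 Note: signal reflects streptavidin binding to arrayed compounds as a control protein.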 Particulars: streptavidin binding, higher = more signal.
The nature of assay [7]: small-molecule binders of probe aInhba, primary screen, biochemical, small-molecule microarray, 635/667 nm fluorescence (AID 1148).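 Note: score merges 667nm spot fluorescence with signal-to-noise for antibody binding to printed compounds.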 Conditions: higher = more signal; small-molecule microarray, probe aInhba, fluorescence unless noted.
Assay [8] addresses Torsin-1A (Homo sapiens) (UniProt O14656). Nature of the assay: torsin A binders from cell lysate, primary screen, small-molecule microarray, wild-type, 635/667 nm (AID 1149). Particulars: COS7 hTOR1A-WT lysate, 635 nm fluorescence, higher = more signal.
For assay [9] the target is unchanged. Nature of the assay: small-molecule binders of mutant TOR1A in lysate, primary screen, cell lysate, small-molecule microarray, COS7 lysate, 635/667 nm fluorescence (AID 1150).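 Note: score pools 667 nm emission and signal to noise measuring lysate protein binding.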 Particulars: COS7 hTOR1A mutant lysate, 635 nm fluorescence, higher = more signal.
Assay [10] concerns Sonic hedgehog protein (Shh). In words: small-molecule binders of Shh protein, primary screen, biochemical, small-molecule microarray, 635/667 nm fluorescence (AID 1151).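 Note: Shh protein binding to compounds spotted on small-molecule microarray slides; score combines spot fluorescence intensity with signal-to-noise across triplicate slides.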 Conditions: small-molecule microarray binding, 635 nm fluorescence; higher = more signal.
The nature of assay [11]: E. coli DRC41 culture turbidity changes, primary screen, E. coli filamentation inducer project, strain DRC41, OD650, 48 h (AID 1152).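 Note: E. coli MC1000 strain DRC41 lacking acrAB efflux pump and sulA.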 Conditions: E. coli DRC41 (acrAB sulA); higher = more signal, called active from +8 up or from −8 down unless noted.
The nature of assay [12]: small-molecule binders of probe aLefty1, primary screen, biochemical, small-molecule microarray, 635/667 nm fluorescence (AID 1153).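 Note: score merges spot fluorescence with signal-to-noise ratio from the scanned slide images.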 Conditions: higher = more signal; small-molecule microarray, probe aLefty1, fluorescence unless noted.
Assay [13] in a line: PSAC antagonists in infected red cells, primary screen, cell-based, P. falciparum Indochina, OD700, 1 h (AID 1154). Particulars: P. falciparum Indochina infected RBC osmotic lysis; higher = more signal, called active from +8 up or from −8 down unless noted.
Assay [14] can be described thus: PSAC antagonists in infected red cells, primary screen, cell-based, P. falciparum Indochina, OD700, 2 h (AID 1155).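 Note: lysis reports solute entry through the parasite surface anion channel PSAC; channel blockers reduce lysis of infected cells.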 Particulars: P. falciparum Indochina infected erythrocytes, osmotic lysis OD700; higher = more signal, called active from +8 up or from −8 down unless noted.
Assay [15] can be described thus: osmotic lysis modulators in infected erythrocytes, primary screen, PSAC antagonist project, cell-based, P. falciparum Indochina, OD700, 3 h (AID 1156). Particulars: higher = more signal, called active from +8 up or from −8 down unless noted.
The nature of assay [16]: PSAC antagonists in infected red cells, primary screen, cell-based, P. falciparum Indochina, OD700, 18 h (AID 1157). Particulars: P. falciparum Indochina infected erythrocytes, osmotic lysis OD700, 18 h; higher = more signal, called active from +8 up or from −8 down unless noted.
The nature of assay [17]: modulators of S6 phosphorylation in cells, primary screen, cell-based, A549, cytoblot, luminescence, serum-stimulated (AID 1158).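 Note: serum-stimulated A549 lung adenocarcinoma cells; signal is phosphorylated S6 detected by cytoblot immunostaining with HRP secondary.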 Conditions: A549 phospho-S6 cytoblot, 5 h, higher = more signal.
Assay [18] concerns the target NADPH oxidase 2 (Homo sapiens) (UniProt P04839). In words: NOX2-dependent H2O2 signal modulators, primary screen, NOX inhibitor project, cell-based, HEK293-NOX2, PMA-stimulated, Amplex Red fluorescence (AID 1159). Note: test concentration not given here. Particulars: 45 min; higher = more signal, called active from +8 up or from −8 down unless noted.
Assay [19] concerns the target NADPH oxidase 4 (Homo sapiens) (UniProt Q9NPH5). In words: NOX4-dependent H2O2 signal modulators, primary screen, NOX inhibitor project, cell-based, HEK293-NOX4, tetracycline-induced, Amplex Red fluorescence (AID 1160). Conditions: 45 min; higher = more signal, called active from +8 up or from −8 down unless noted.
The target in assay [20] is NADPH oxidase 5 (Homo sapiens) (UniProt Q96PH1). In words: NOX5-dependent H2O2 signal modulators, primary screen, NOX inhibitor project, cell-based, HEK293-NOX5, Amplex Red fluorescence (AID 1161). Conditions: HEK293-NOX5, ionomycin, 45 min, higher = more signal.
Sequence of NADPH oxidase 5 (Homo sapiens) (Q96PH1 whole entry, looked up): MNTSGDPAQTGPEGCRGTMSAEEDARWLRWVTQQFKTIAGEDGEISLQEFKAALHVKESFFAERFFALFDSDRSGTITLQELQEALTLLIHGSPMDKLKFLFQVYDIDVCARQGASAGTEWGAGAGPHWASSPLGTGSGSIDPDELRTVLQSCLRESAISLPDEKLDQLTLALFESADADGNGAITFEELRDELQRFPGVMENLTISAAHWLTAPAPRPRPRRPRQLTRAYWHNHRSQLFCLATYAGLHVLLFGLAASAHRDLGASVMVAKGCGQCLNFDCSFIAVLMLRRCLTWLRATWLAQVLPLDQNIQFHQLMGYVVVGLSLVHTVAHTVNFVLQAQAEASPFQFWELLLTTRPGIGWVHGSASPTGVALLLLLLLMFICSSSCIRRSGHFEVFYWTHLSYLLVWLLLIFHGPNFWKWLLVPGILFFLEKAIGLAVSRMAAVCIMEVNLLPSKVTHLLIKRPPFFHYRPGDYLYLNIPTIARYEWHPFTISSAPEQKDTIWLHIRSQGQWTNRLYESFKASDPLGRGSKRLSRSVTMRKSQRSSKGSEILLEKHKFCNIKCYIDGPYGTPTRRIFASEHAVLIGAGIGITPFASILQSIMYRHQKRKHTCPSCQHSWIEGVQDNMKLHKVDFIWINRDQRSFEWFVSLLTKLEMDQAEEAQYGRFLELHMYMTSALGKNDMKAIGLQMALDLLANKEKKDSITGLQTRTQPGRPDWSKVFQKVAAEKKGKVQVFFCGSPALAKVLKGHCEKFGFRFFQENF

Sequence of NADPH oxidase 2 (Homo sapiens) (P04839 whole entry, looked up): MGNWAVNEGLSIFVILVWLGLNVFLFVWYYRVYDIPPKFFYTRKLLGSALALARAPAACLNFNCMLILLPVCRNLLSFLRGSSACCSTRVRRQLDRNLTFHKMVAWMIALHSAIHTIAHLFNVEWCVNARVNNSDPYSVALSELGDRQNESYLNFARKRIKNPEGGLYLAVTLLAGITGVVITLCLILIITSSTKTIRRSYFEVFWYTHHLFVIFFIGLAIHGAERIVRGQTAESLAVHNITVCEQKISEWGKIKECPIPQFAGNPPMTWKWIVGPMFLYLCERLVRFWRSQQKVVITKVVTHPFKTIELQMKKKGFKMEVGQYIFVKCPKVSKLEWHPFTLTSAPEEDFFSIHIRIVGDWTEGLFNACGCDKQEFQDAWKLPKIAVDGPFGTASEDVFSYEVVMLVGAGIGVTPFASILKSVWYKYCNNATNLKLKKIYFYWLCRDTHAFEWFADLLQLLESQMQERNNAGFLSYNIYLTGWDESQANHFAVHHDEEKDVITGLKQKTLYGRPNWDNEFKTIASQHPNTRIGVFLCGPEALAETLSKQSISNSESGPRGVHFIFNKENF
Sequence of NADPH oxidase 4 (Homo sapiens) (Q9NPH5 whole entry, looked up): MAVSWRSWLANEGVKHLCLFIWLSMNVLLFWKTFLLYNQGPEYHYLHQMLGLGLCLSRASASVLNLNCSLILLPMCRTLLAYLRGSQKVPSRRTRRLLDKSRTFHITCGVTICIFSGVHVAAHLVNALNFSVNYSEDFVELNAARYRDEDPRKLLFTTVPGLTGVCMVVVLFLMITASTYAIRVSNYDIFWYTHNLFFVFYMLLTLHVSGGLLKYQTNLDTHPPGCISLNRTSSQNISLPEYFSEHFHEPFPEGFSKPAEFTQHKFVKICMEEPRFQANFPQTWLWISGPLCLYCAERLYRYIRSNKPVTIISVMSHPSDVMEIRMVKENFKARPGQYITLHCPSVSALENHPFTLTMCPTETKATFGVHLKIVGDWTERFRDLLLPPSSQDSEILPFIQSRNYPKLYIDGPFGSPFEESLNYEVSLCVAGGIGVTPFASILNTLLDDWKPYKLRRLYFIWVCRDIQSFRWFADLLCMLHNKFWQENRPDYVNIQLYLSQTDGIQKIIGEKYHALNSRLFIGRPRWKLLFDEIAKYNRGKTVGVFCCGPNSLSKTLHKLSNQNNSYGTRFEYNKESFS
Sequence of Streptavidin (Streptomyces avidinii) (P22629 whole entry, looked up): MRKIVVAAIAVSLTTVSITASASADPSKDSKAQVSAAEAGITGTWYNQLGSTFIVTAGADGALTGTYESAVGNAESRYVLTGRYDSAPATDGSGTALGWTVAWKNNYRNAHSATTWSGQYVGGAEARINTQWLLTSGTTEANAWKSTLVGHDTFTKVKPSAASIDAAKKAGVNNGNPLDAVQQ
Sequence of Torsin-1A (Homo sapiens) (O14656 whole entry, looked up): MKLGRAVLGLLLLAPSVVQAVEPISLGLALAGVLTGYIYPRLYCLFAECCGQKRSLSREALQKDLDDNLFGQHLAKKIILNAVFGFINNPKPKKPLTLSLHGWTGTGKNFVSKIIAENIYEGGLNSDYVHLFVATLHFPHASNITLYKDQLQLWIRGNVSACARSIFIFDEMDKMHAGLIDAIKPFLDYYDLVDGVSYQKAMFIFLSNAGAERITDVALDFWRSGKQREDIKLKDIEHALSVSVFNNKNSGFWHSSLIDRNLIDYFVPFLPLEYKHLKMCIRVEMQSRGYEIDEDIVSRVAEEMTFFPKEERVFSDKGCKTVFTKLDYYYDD

Regarding `COC(=O)[C@H]1[C@H](c2ccccc2)C(=O)[C@]2(O)c3ccccc3O[C@@]12c1ccccc1`, the composite z-score was 0.129 in [1]; 0.287 in [6]; -0.101 in [7]; 0.202 with Torsin-1A (Homo sapiens) [8]; 0.163 in the assay with Torsin-1A (Homo sapiens) [9]; 0.615 in assay [10]. For the same compound, in assay [12], the composite z-score is -0.0523. For the same compound, the z-score in assay [2] is -0.962 (inactive); in [3], -1.45 (inactive); in assay [4], -0.161 (inactive); in [5], -0.474 (inactive); in [11], -0.474 (inactive); in [13], -0.446 (inactive). The z-score in assay [14] is -0.657 (inactive); in assay [15] it was 0.126 (inactive); in assay [16], -0.564 (inactive); in assay [17] it was 1.55; in [18], -0.181 (inactive); in assay [19] it was -1.55 (inactive). Further, the z-score in [20] is -0.324.
In the case of `O=P(c1ccccc1)(c1ccccc1)N1CC2(CC2)CC(O)(c2ccccc2)C1` (stereo not given), the composite z-score in assay [1] is 0.323; in assay [6] it was 0.386; in [7] it was 0.309; with Torsin-1A (Homo sapiens) [8], -0.316; with Torsin-1A (Homo sapiens) [9], -0.276; in assay [10], -1.05. For the same compound, the composite z-score in [12] stood at 0.276. The z-score in [2] was -1.55 (inactive); in assay [3] it was 0.525 (inactive); in assay [4], 0.204 (inactive); in [5] it was -0.927 (inactive); in assay [11], -1.16 (inactive); in [13] it was 0.492 (inactive). The z-score is 0.585 (inactive) in [14]; 0.483 (inactive) in assay [15]; 0.741 (inactive) in assay [16]; 0.0869 in assay [17]; -0.356 (inactive) in [18]; -0.976 (inactive) in assay [19]. Moreover, the z-score in assay [20] was -2.94.
Regarding `CN1CCc2nc(CO)c(CO)cc2C1`, the composite z-score in assay [1] was 0.233; in assay [6] it was 0.0991; in assay [7], 0.0442; with Torsin-1A (Homo sapiens) [8], -0.0701; with Torsin-1A (Homo sapiens) [9] it was 0.557; in assay [10], 0.424. Besides, in assay [12], the composite z-score turned out to be 0.0504. Also, the z-score in assay [2] is -0.0958 (inactive); in [3], 0.424 (inactive); in [4], 1.37 (inactive); in assay [5], -0.0826 (inactive); in assay [11], 0.0958 (inactive); in assay [13], 0.297 (inactive). The z-score was 0.538 (inactive) in [14]; -0.508 (inactive) in assay [15]; 0.101 (inactive) in assay [16]; -0.121 in assay [17]; 1.62 (inactive) in [18]; -1.25 (inactive) in assay [19]. Besides, the z-score in assay [20] is -0.795.
For the compound `COC(=O)[C@@]1(Cc2ccccc2)[C@H]2c3cc(C(=O)N(C)C)[nH]c3C[C@H]2CN1C(=O)c1ccccc1`, the composite z-score in assay [1] is 0.155; in assay [6], -0.033; in [7] it was -0.147; with Torsin-1A (Homo sapiens) [8], -0.816; with Torsin-1A (Homo sapiens) [9] it was -0.317; in assay [10], -0.836. Further, the composite z-score in assay [12] was determined as 0.802. Also, the z-score in [2] was -0.167 (inactive); in assay [3], -0.0166 (inactive); in assay [4] it was -0.368 (inactive); in assay [5], -0.897 (inactive); in [11] it was -1.41 (inactive); in [13], 1.11 (inactive). Further, the z-score in [14] was 0.322 (inactive); in assay [15], 0.337 (inactive); in [16], 0.766 (inactive); in assay [17], -0.519; in assay [18], 0.434 (inactive); in assay [19] it was 0.0256 (inactive). In addition, the z-score in assay [20] was -3.03.
In the case of `C[C@H]1O[C@H]2C3=C(C(=O)[C@@H]4O[C@@H]4[C@@H]3O)[C@@H]1[C@@H]1[C@@H](C)OC=C3[C@@H](O)[C@H]4O[C@H]4C(=O)[C@]312`, the composite z-score was -0.176 in [1]; -0.418 in [6]; -0.208 in assay [7]; 0.251 with Torsin-1A (Homo sapiens) [8]; -0.306 in the assay with Torsin-1A (Homo sapiens) [9]; 0.534 in assay [10]. The composite z-score in assay [12] is -0.321. Further, the z-score in [2] is -3.24 (inactive); in assay [3], -1.61 (inactive); in [4] it was 1.65 (inactive); in assay [5], 1.76 (inactive); in assay [11], -0.209 (inactive); in [13], -0.49 (inactive). Moreover, the z-score in [14] was -0.569 (inactive); in assay [15], 0.276 (inactive); in assay [16], -0.987 (inactive); in assay [17], 1.5; in [18], -0.203 (inactive); in assay [19], -0.0614 (inactive). Moreover, the z-score in [20] came out at 0.441.
As to `COC(=O)[C@@]1(Cc2ccc(F)cc2)[C@H]2c3cc(C(=O)N(C)C)[nH]c3C[C@H]2CN1C(=O)c1ccccc1`, the composite z-score in [1] was 0.163; in assay [6], 0.134; in [7] it was 0.143 [setting not given]; in the assay with Torsin-1A (Homo sapiens) [8], 0.181; with Torsin-1A (Homo sapiens) [9], 0.252; in assay [10] it was -0.879. Besides, the composite z-score in assay [12] was 0.0738 [setting not given]. The z-score in assay [2] was -0.108 [setting not given] (inactive); in assay [3], 0.208 (inactive); in assay [4] it was -0.754 [setting not given] (inactive); in assay [5] it was -0.0669 [setting not given] (inactive); in assay [11] it was -0.652 [setting not given] (inactive); in assay [13] it was 1.37 [setting not given] (inactive). Further, the z-score is 0.0978 [setting not given] (inactive) in assay [14]; 0.219 [setting not given] (inactive) in assay [15]; 0.641 [setting not given] (inactive) in assay [16]; -0.393 in assay [17]; 0.33 [setting not given] (inactive) in assay [18]; 0.502 [setting not given] (inactive) in assay [19]. In [20], the z-score is -0.936.
In the case of `CCCc1cc2c(n1Cc1ccco1)C(C)C1CN(C(=O)c3ccccc3)C(C)(C(=O)OC)C21` (stereo not given), the composite z-score was 0.326 in assay [1]; 1 in [6]; 0.173 in assay [7]; 0.556 with Torsin-1A (Homo sapiens) [8]; 0.944 with Torsin-1A (Homo sapiens) [9]; 0.357 in assay [10]. The same compound displayed a composite z-score in assay [12] of 0.439. For the same compound, the z-score in assay [2] was -2.79 (inactive); in assay [3], 0.666 (inactive); in [4], 0.394 (inactive); in assay [5], 0.718 (inactive); in [11], -2.11 (inactive); in assay [13], 5.21 (inactive). For the same compound, the z-score is 0.63 (inactive) in assay [14]; 0.952 (inactive) in [15]; 0.495 (inactive) in assay [16]; -0.11 in assay [17]; -1.61 (inactive) in assay [18]; -6.73 (inactive) in assay [19]. Further, the z-score in assay [20] was -3.84.
As for `COc1cc2c(cc1O)C(C)N(C)CC2` (stereo not given), the composite z-score in [1] is -0.0967; in assay [6], 0.0031; in assay [7], -0.0468; with Torsin-1A (Homo sapiens) [8] it was -0.638; with Torsin-1A (Homo sapiens) [9] it was -0.744; in assay [10] it was -0.12. In [12], this compound gave a composite z-score of 0.026. In addition, the z-score in assay [2] is 0.639 (inactive); in assay [3], 0.67 (inactive); in [4] it was 0.0655 (inactive); in [5], -0.497 (inactive); in assay [11], 1.01 (inactive); in assay [13], 0.726 (inactive). The z-score was 0.0698 (inactive) in assay [14]; -0.306 (inactive) in [15]; 0.107 (inactive) in [16]; -0.0939 in assay [17]; -2.93 (inactive) in [18]; -1.92 (inactive) in [19]. In addition, the z-score in assay [20] was -2.86.
